Drawing on PubChem BioAssay (NCI), this text covers growth for 15 molecules.

Test systems include K-562 leukemia; MDA-MB-231 breast; RXF 393 renal; SF-268 CNS; SF-295 CNS; SF-539 CNS; UACC-257 melanoma; M14 melanoma; HCT-15 colon; MALME-3M melanoma.
Common to all, as to experiment: NCI-60 one-dose screen, 48 h (100 = growth as untreated, 0 = no growth, -100 = all killed)
What all share (settings): 10 µM

This is part of a sample that, as a whole, favours compounds with a hit. Of some 83,000 tested, about 20% had one in any assay.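 The endpoint reported here, percent growth, reads 100 for growth as untreated, 0 for no net growth and -100 for all cells dead.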 Unmarked numbers belong to inactive results. Active and inactive are the calls of the source. The calls were made as follows: active = growth percent below 10; inactive = the rest.

With `COc1cc(-c2cc(C(=O)N3CCN(C(=O)c4ccccc4NCc4ccco4)CC3)nc3cc(-c4ccccc4)nn23)cc(OC)c1OC`, the growth is 12.3% in the assay on K-562 leukemia; 42.9% in the assay with MDA-MB-231 breast; 6.82% (active) with RXF 393 renal; 38.6% in the assay with SF-268 CNS; 49.7% in the assay on SF-295 CNS; 17.8% with SF-539 CNS. In addition, the growth in the assay on UACC-257 melanoma was 33.6%; with M14 melanoma, 23.8%; in the assay on HCT-15 colon it was 29.1%.

As for `COc1ccc2c(c1)C(=O)c1c-2c(OCCN(C)C)nc2cc(OC)c(OC)cc12`, the growth was 62% in the assay on K-562 leukemia; 72.3% in the assay with MDA-MB-231 breast; 70.4% in the assay on RXF 393 renal; 41% with SF-268 CNS; 21.5% in the assay with SF-295 CNS; 71.9% with SF-539 CNS. The growth with UACC-257 melanoma was 103%; in the assay on M14 melanoma, 88.8%; with HCT-15 colon, 76.8%.

With `CCN(CC)CCC(=O)Nc1cccc2c1C(=O)c1c(c(O)c3ccccc3c1O)C2=O`, the growth with K-562 leukemia was 23.3%; in the assay on MALME-3M melanoma it was 61.6%; in the assay with RXF 393 renal, 58.4%; in the assay on SF-268 CNS it was 56.9%; with SF-295 CNS it was 25.7%; in the assay on SF-539 CNS it was 38%. Moreover, the growth is 85.6% in the assay on UACC-257 melanoma, 70.8% with M14 melanoma and 51.9% in the assay with HCT-15 colon.

Consider `COc1ccc2c(c1)sc1nc(-c3ccccc3)c(-c3cccnc3)n12`, for which the growth in the assay with K-562 leukemia is 82%; in the assay with MDA-MB-231 breast it was 107%; with RXF 393 renal it was 103%; with SF-268 CNS, 111%; in the assay with SF-295 CNS, 97%; in the assay with SF-539 CNS, 102%. Also, the growth with UACC-257 melanoma was 100%; in the assay on M14 melanoma, 97.7%; in the assay with HCT-15 colon it was 84.6%.

As to `CCCCCCCCCCCCCC[n+]1ccc(C(N)=O)cc1`, the growth in the assay with K-562 leukemia is 9.07% (active); in the assay on MDA-MB-231 breast it was -35.3% (active); in the assay on RXF 393 renal, -52.4% (active); in the assay with SF-268 CNS it was -12.5% (active); in the assay on SF-295 CNS it was -27.8% (active); in the assay with SF-539 CNS it was -3.7% (active). For the same molecule, the growth is 9.72% (active) in the assay on UACC-257 melanoma, -45.1% (active) in the assay with M14 melanoma and 62.6% in the assay on HCT-15 colon.

As to `O=C(CC(NC(=O)OCc1ccccc1)C(=O)OCc1ccccc1)OCc1ccccc1` (stereo not given), the growth with K-562 leukemia is 112%; with MDA-MB-231 breast, 123%; with RXF 393 renal it was 125%; in the assay with SF-268 CNS, 103%; with SF-295 CNS, 110%; in the assay with SF-539 CNS it was 111%. Further, the growth with UACC-257 melanoma is 94.2%; with M14 melanoma, 90.5%; with HCT-15 colon it was 106%.

As to `CCN1CCC2(CC1)OC(c1ccccc1)C(c1ccccc1)O2` (stereo not given), the growth is 88.2% in the assay on K-562 leukemia; 122% in the assay with MDA-MB-231 breast; 109% in the assay on RXF 393 renal; 108% in the assay with SF-268 CNS; 111% with SF-295 CNS; 116% in the assay on SF-539 CNS. Moreover, the growth is 116% in the assay with UACC-257 melanoma, 112% in the assay with M14 melanoma and 106% in the assay on HCT-15 colon.

Regarding `Cc1cc(C)c(CCc2cc(C)c(C)cc2C)cc1C`, the growth in the assay with K-562 leukemia was 94.8%; in the assay with MDA-MB-231 breast, 104%; in the assay with RXF 393 renal it was 117%; with SF-268 CNS, 103%; with SF-295 CNS, 108%; in the assay with SF-539 CNS, 105%. The growth in the assay on UACC-257 melanoma is 101%; with M14 melanoma it was 111%; in the assay on HCT-15 colon, 117%.

With `Clc1cccc(-c2nc(-c3cccs3)no2)c1`, the growth with K-562 leukemia is 102%; in the assay with MDA-MB-231 breast, 81.4%; with RXF 393 renal, 113%; with SF-268 CNS it was 106%; in the assay with SF-295 CNS it was 92.2%; in the assay on SF-539 CNS, 92.6%. Besides, the growth is 110% with UACC-257 melanoma, 105% in the assay with M14 melanoma and 47.4% with HCT-15 colon.

As to `COc1cc(-c2cc(/C=C3\C(=O)Nc4ccc(Cl)cc43)[nH]n2)cc(OC)c1OC`, the growth in the assay with K-562 leukemia is 8.43% (active); with MDA-MB-231 breast, 52.4%; in the assay with RXF 393 renal it was 69.2%; in the assay with SF-268 CNS, 38.2%; with SF-295 CNS, 46.9%; with SF-539 CNS, 45.1%. Also, the values for the growth in the assay with UACC-257 melanoma, with M14 melanoma and in the assay with HCT-15 colon were 18.7%, 5.02% (active) and 7.21% (active), respectively.

In the case of `O=c1cc(-c2ccccc2)[nH]n1-c1nc2ccccc2[nH]1`, the growth in the assay with K-562 leukemia was 10.1%; in the assay on MDA-MB-231 breast, 73%; with RXF 393 renal, 52.2%; in the assay with SF-268 CNS, 60.2%; with SF-295 CNS it was 21.6%; in the assay with SF-539 CNS it was 47.6%. Further, the growth was 75.6% with UACC-257 melanoma, 41.8% in the assay with M14 melanoma and 30.7% in the assay with HCT-15 colon.

With `ClC(Cl)(Cl)c1nc2nccnc2[nH]1`, the growth in the assay on K-562 leukemia is 101%; with MALME-3M melanoma it was 102%; in the assay on RXF 393 renal it was 111%; in the assay with SF-268 CNS, 113%; in the assay on SF-295 CNS it was 78.9%; in the assay with SF-539 CNS, 99.6%. Also, the growth in the assay on UACC-257 melanoma was 108%; in the assay with M14 melanoma, 103%; with HCT-15 colon, 103%.

`FC(F)(F)c1ccc2nc(-c3nc(-c4ccccc4)n4ccccc34)[nH]c2c1`: the growth in the assay with K-562 leukemia was 82.7%; in the assay on MDA-MB-231 breast, 22.1%; in the assay with RXF 393 renal it was 94.4%; with SF-268 CNS it was 49.1%; in the assay on SF-295 CNS it was 104%; in the assay on SF-539 CNS, 35.1%. Also, the growth in the assay with UACC-257 melanoma is 81.7%; with M14 melanoma, 96%; in the assay with HCT-15 colon, 60.4%.

As to `Cc1ccc2oc3nc(C)c(C(=O)NCc4ccccc4)cc3c(=O)c2c1`, the growth with K-562 leukemia was 18.4%; with MDA-MB-231 breast, 88.8%; with RXF 393 renal it was 120%; in the assay with SF-268 CNS, 95.3%; in the assay with SF-295 CNS, 41.9%; in the assay with SF-539 CNS, 99.3%. In addition, the growth in the assay on UACC-257 melanoma was 69.2%; in the assay on M14 melanoma it was 29%; in the assay on HCT-15 colon it was 78.8%.

As to `COc1cc(/C=C2\CCCC3=C2N=C2SC=NN2C3c2cc(OC)c(OC)c(OC)c2)cc(OC)c1OC` (stereo not given), the growth is 8.28% (active) in the assay on K-562 leukemia; 2.06% (active) in the assay on MDA-MB-231 breast; 21.7% in the assay on RXF 393 renal; 22.9% in the assay with SF-268 CNS; 21.4% in the assay with SF-295 CNS; 5.9% (active) in the assay on SF-539 CNS. In addition, the values for the growth with UACC-257 melanoma, in the assay with M14 melanoma and in the assay with HCT-15 colon were 34.3%, 9.84% (active) and 6.59% (active), respectively.
